The values that follow come from the supplement of paper PMC7380943.
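Further: compound given one day before doxycycline, which switches on I-SceI endonuclease expression to create double-strand breaks within the integrated reporter.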

For the assay, the system named is CLZ3 (HCA2 human fibroblast dual HR-NHEJ reporter). Nature of the assay: HR repair efficiency (tdTomato+ cells) relative to control (log10 fold); higher = more homologous recombination. Particulars: 5 µM; doxycycline 0.5 ug/mL.
Regarding `Cc1cc(O)c2c(c1)C(=O)c1cccc(O)c1C2=O` [Chrysophanol], the “HR repair efficiency (log10)” value was 0.134.
In the case of `CC(=O)O[C@@H]1CC[C@@]2(C)[C@@H](CC[C@]3(C)[C@@H]2C(=O)C=C2[C@@H]4[C@@H](C)[C@H](C)CC[C@]4(C)CC[C@]23C)[C@@]1(C)C(=O)O` [3-Acetyl-11-Keto-Beta-Boswellic Acid], the “HR repair efficiency (log10)” value is -0.0515.
As for `O=C1c2ccccc2C(=O)c2c1cc(O)c(CO)c2O` [Lucidin], the figure is 0.258.
As for `COc1cc(/C=C/C(=O)O)ccc1O` [Sodium Ferulate], the figure is 0.0132.
For the compound `CC1OC(OC2C(C)OC(OC(=O)C34CCC(C)(C)CC3C3=CCC5C6(C)CCC(OC7OC(C(=O)O)C(OC8OC(CO)C(OC9OC(CO)C(O)C(O)C9O)C(O)C8O)C(OC8OCC(O)C(O)C8O)C7O)C(C)(C=O)C6CCC5(C)C3(C)CC4)C(OC3OCC(O)C(O)C3OC3OCC(O)C(O)C3O)C2O)C(O)C(OC2OCC(O)C(O)C2O)C1O` (stereo not given) [Gypenoside], the “HR repair efficiency (log10)” value is 0.115.
In the case of `COc1ccc(-c2coc3cc(O)ccc3c2=O)cc1` [Formononetin] it was 0.128.
In the case of `COC(=O)C1=CO[C@@H](O[C@@H]2O[C@H](CO)[C@@H](O)[C@H](O)[C@H]2O)[C@@H]2[C@@H](C)[C@@H](O)C[C@H]12` [Loganin] it was 0.191.
In the case of `COc1c(O[C@@H]2O[C@H](C(=O)O)[C@@H](O)[C@H](O)[C@H]2O)cc(O)c2c(=O)cc(-c3ccccc3)oc12` [Wogonoside] it was -0.00302; in that of `C[C@@H]1CC[C@@]2(OC1)O[C@H]1C[C@H]3[C@@H]4CC[C@H]5C[C@@H](O)CC[C@]5(C)[C@H]4CC[C@]3(C)[C@H]1[C@@H]2C` [Tigogenin], 0.0468; in that of `O=C(O)CC(O)(CC(=O)O)C(=O)O` [Citric Acid], -0.109.
With `CCCCCCCCCC(=O)CC(O)S(=O)(=O)O` (stereo not given) [Sodium Houttuyfonate], the “HR repair efficiency (log10)” value came out at 0.102.
As for `COC(=O)C1=CO[C@@H](O[C@@H]2O[C@H](CO[C@@H]3O[C@H](CO)[C@@H](O)[C@H](O)[C@H]3O)[C@@H](O)[C@H](O)[C@H]2O)[C@@H]2C(CO)=CC[C@H]12` [Genipin 1-Gentiobioside], the figure is 0.0278; as for `OC[C@H]1O[C@H](OC[C@H]2O[C@H](O[C@]3(CO)O[C@H](CO)[C@@H](O)[C@@H]3O)[C@H](O)[C@@H](O)[C@@H]2O)[C@H](O)[C@@H](O)[C@H]1O` [Raffinose], -0.00512.
As for `C=CC1=C(C)/C(=C/c2[nH]c(Cc3[nH]c(/C=C4\NC(=O)C(C)=C4C=C)c(C)c3CCC(=O)O)c(CCC(=O)O)c2C)NC1=O` [Bilirubin], the figure is -0.0828.
In the case of `O=C1c2cccc(O)c2C(=O)c2c(O)cccc21` [1,8-Dihydroxyanthraquinone] it was -0.106.
`CC1(C)[C@@H](O[C@H]2O[C@H](C(=O)O)[C@@H](O)[C@H](O)[C@H]2O[C@@H]2O[C@H](C(=O)O)[C@@H](O)[C@H](O)[C@H]2O)CC[C@]2(C)[C@H]3C(=O)C=C4[C@@H]5C[C@@](C)(C(=O)O)CC[C@]5(C)CC[C@@]4(C)[C@]3(C)CC[C@@H]12` [Monoammonium glycyrrhizinate]: the “HR repair efficiency (log10)” value was -0.0779.
With `NC(=O)NC1NC(=O)NC1=O` (stereo not given) [Allantoin], the “HR repair efficiency (log10)” value is 0.00746.
On to `CC=C1[C@H](O[C@@H]2O[C@H](CO)[C@@H](O)[C@H](O)[C@H]2O)OC=C(C(=O)OC)[C@H]1CC(=O)OC[C@H]1O[C@@H](OCCc2ccc(O)cc2)[C@H](O)[C@@H](O)[C@@H]1O` (stereo in doubt) [Specnuezhenide], for which the “HR repair efficiency (log10)” value came to 0.0832.
In the case of `COc1ccc2[nH]cc(CCNC(C)=O)c2c1` [Melatonin] it was 0.227.
In the case of `C[C@H](CCC(=O)O)[C@H]1CC[C@H]2[C@@H]3C[C@H](O)[C@@H]4C[C@H](O)CC[C@]4(C)[C@H]3CC[C@]12C` [Hyodesoxycholic acid] it was -0.322.
Regarding `COc1ccc2cc1Oc1ccc(cc1)C[C@H]1c3cc(c(OC)cc3CCN1C)Oc1c(OC)c(OC)cc3c1[C@H](C2)N(C)CC3` [Tetrandrine], the “HR repair efficiency (log10)” value is -0.328.
In the case of `O=C1C[C@@H](c2ccc(O)cc2)Oc2cc(O)cc(O)c21` [Naringenin], the “HR repair efficiency (log10)” value was -0.025.
With `O=c1c(-c2ccc(O)cc2)coc2c([C@@H]3O[C@H](CO)[C@@H](O)[C@H](O)[C@H]3O)c(O)ccc12` [Puerarin], the “HR repair efficiency (log10)” value amounted to 0.038.
As for `COC(=O)c1c2c(c3ccccc3c1O)OC(C)(C)C=C2` [Rubimaillin], the figure is -0.0243.
In the case of `COc1cc(OC)c(CCC(=O)c2ccc(O)cc2)c(OC)c1` it was 0.0988.
